# In PubChem BioAssay:
# Unmarked numbers belong to inactive results. For some assays here: Results with a measured potency or affinity are listed apart. Activity calls are given as the source filed them. Unless noted, the rule behind the calls is not given here.
# What was measured:
# [1] = antimalarial activity against Dd2 strain (AID 2302;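 active = growth inhibition above 50% at the single 2 µM test dose, taken to imply half-maximal potency below 2 µM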;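 note: 0% = DMSO untreated growth and 100% = chloroquine plus artemisinin killed control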); settings: P. falciparum Dd2 in RBCs, LDH growth readout, 72 h; at 2 µM; hits give high values
# [2] = human hepatoma cell viability loss – ATP luminescence, cytotoxicity control for P. falciparum antimalarial project, primary screen (AID 2303;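 active = inhibition above 50%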;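 note: 0% = DMSO wells and 100% = digitonin-killed cells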); settings: HepG2 viability, 24-48 h, at 10 µM, hits give high values
# [3] = biological target: L-lactate dehydrogenase (Plasmodium falciparum (isolate CDC / Honduras)) (UniProt Q27743); experiment: PfLDH activity inhibition – cell lysate, 3D7 strain, counter-screen for P. falciparum growth inhibition project (AID 2304);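 note: 0% = vehicle and 100% = reference inhibitor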; settings: P. falciparum 3D7 crude extract, LDH APAD/NBT absorbance; at 2 µM; hits give high values
# [4] = inhibition of 3D7 malaria parasite growth – strain 3D7 (AID 2306);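 note: 0% = DMSO wells and 100% = chloroquine plus artemisinin control wells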; settings: P. falciparum 3D7 erythrocytic growth, LDH absorbance, 72 h; at 2 µM; hits give high values
# [5] = biological target: Calcium-dependent protein kinase 1 (Plasmodium falciparum (isolate 3D7)) (UniProt P62344); experiment: PfCDPK1 kinase inhibitors, biochemical, TCAMS library (AID 1159585; cut-off not given, nearly all actives have IC50 up to about 0.98 µM;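 note: inhibitors leave more ATP so luminescence rises with inhibition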); settings: recombinant PfCDPK1, Kinase-Glo ATP depletion luminescence
# [6] = biological target: Plasmodium falciparum protein kinase 6 (PK6, PF3D7_1337100) (UniProt Q8IDW1); experiment: PfPK6 kinase inhibitors, biochemical, TCAMS library (AID 1159586); settings: recombinant PfPK6, Kinase-Glo ATP depletion luminescence
# [7] = biological target: Protein kinase 7 (PK7), Plasmodium falciparum 3D7 (PF3D7_0213400) (UniProt Q7YTF7); experiment: inhibition of Plasmodium PK7 catalytic activity – biochemical, TCAMS antimalarial set, Kinase-Glo luminescence (AID 1159587); settings: recombinant PfPK7, Kinase-Glo ATP depletion luminescence
# [8] = biological target: Calcium-dependent protein kinase 4 (Plasmodium falciparum (isolate 3D7)) (UniProt Q8IBS5); experiment: PfCDPK4 kinase inhibitors, biochemical, TCAMS library (AID 1159588; cut-off not given, nearly all actives have IC50 up to about 0.91 µM); settings: recombinant PfCDPK4, Kinase-Glo ATP depletion luminescence
# Calcium-dependent protein kinase 4 (Plasmodium falciparum (isolate 3D7)), sequence (Q8IBS5 whole entry, looked up): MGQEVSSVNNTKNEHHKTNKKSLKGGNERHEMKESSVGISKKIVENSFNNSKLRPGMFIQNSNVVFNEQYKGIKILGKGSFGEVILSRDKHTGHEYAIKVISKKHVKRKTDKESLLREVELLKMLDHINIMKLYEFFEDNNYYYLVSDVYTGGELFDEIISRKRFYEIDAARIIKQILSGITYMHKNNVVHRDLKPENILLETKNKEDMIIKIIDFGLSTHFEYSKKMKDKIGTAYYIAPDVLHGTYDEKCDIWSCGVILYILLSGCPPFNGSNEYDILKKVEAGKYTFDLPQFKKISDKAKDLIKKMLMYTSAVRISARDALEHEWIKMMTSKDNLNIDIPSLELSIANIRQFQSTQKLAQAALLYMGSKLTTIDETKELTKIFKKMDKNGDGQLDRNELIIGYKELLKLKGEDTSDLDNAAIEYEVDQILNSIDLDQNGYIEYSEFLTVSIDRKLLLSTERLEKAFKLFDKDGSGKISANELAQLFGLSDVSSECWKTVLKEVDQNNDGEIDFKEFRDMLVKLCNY
# L-lactate dehydrogenase (Plasmodium falciparum (isolate CDC / Honduras)), sequence (Q27743 whole entry, looked up): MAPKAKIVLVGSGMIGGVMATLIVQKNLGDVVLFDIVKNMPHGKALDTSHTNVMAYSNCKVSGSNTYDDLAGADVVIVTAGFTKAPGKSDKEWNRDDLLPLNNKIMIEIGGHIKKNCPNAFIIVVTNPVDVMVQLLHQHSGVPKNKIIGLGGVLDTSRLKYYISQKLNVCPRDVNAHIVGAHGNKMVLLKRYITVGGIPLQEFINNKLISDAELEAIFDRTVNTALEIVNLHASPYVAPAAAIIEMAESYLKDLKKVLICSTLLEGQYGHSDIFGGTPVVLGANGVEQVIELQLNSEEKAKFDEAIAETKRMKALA
# Plasmodium falciparum protein kinase 6 (PK6, PF3D7_1337100), sequence (Q8IDW1 1-305): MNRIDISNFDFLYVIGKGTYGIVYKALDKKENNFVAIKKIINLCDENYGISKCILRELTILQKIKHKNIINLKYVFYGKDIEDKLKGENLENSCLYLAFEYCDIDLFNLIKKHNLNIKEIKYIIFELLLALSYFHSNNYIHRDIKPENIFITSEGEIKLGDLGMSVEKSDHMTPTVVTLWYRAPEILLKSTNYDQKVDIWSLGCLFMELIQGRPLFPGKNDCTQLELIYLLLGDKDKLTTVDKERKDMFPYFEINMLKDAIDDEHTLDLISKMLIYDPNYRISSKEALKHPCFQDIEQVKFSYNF
# Protein kinase 7 (PK7), Plasmodium falciparum 3D7 (PF3D7_0213400), sequence (Q7YTF7 1-343): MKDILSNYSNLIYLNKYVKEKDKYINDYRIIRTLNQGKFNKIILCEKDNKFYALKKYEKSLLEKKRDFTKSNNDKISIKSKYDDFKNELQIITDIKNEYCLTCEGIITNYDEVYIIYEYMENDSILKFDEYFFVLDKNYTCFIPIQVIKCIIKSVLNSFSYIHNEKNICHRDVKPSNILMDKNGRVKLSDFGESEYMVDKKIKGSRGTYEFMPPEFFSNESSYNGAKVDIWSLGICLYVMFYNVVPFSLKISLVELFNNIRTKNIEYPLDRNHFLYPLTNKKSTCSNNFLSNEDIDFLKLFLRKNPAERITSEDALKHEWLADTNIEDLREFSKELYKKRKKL
# Calcium-dependent protein kinase 1 (Plasmodium falciparum (isolate 3D7)), sequence (P62344 whole entry, looked up): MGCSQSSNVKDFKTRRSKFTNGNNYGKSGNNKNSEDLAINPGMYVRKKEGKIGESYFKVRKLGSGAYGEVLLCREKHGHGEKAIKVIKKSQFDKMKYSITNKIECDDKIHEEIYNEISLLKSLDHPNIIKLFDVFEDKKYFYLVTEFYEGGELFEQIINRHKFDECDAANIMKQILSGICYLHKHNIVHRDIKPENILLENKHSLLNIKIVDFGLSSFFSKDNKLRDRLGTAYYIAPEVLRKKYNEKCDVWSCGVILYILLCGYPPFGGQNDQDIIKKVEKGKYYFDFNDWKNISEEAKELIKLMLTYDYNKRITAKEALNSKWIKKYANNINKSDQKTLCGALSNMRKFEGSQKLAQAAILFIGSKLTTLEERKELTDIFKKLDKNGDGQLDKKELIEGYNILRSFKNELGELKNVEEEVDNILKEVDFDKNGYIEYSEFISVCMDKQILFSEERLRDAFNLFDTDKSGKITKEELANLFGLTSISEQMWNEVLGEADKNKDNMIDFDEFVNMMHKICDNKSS
SMILES,growth inhibition [1],inhibition [2],inhibition [3] [%],growth inhibition [4],outcome [5],outcome [6],outcome [7],outcome [8]
O=C(/C=C/c1ccc(Cl)c(Cl)c1)NCCCCCCN1CCN(C(=O)Nc2ccc(OC(F)F)cc2)CC1,15%,44%,-4,91% (active),inactive,inactive,inactive,inactive
Cc1ccc(N)cc1-c1nc(NC2CC(C)(C)NC(C)(C)C2)nc2c1ccc(=O)n2-c1c(F)cccc1F,1%,0%,-5,98% (active),inactive,inactive,inactive,inactive
COc1ccc2nc(-c3cc(-c4ccc(NC(=O)C(C)C)cc4)cnc3N)[nH]c2c1,47%,43%,3,101% (active),inactive,inactive,inactive,inactive
CC(=O)N1N=C(c2ccc(F)cc2)Sc2c1nc(C1CCCCC1)n2C(C)=O,9%,4%,4,92% (active),inactive,inactive,inactive,inactive
Fc1ccc2nc(-c3ccc(-c4cccc(CN5CCC(CCN6CCCCC6)CC5)c4)cc3)[nH]c2c1,100% (active),96% (active),5,101% (active),inactive,inactive,inactive,inactive
COc1ccc2nccc([C@@H](O)CN3CCC(NCc4cc5ccccc5o4)CC3)c2c1,72% (active),17%,4,96% (active),inactive,inactive,inactive,inactive
NC1(C(=O)O)Cc2ccc(Cl)cc2C1 (stereo not given),1%,0%,-3,93% (active),inactive,inactive,inactive,inactive
CC(C)(C)NS(=O)(=O)c1cc(C(=O)N2CCC(CCN3CCC(C(=O)c4ccc(F)cc4)CC3)(c3cccc(F)c3)CC2)c(Cl)cc1F,99% (active),-1%,4,99% (active),inactive,inactive,inactive,inactive
OC1(c2ccc(Br)cc2)CCN(C2CCN(Cc3ccccc3)CC2)CC1,18%,8%,8,100% (active),inactive,inactive,inactive,inactive
NC(N)=Nc1nc(-c2cccc(NC(=O)Cc3ccccc3)c2)cs1,9%,1%,-8,99% (active),inactive,inactive,inactive,inactive
COc1cccc2cc(C(=O)N[C@@H](CC(C)C)C(=O)N[C@H](/C=N/N3CCOC3=O)CC(C)C)oc12,72% (active),4%,-2,90% (active),inactive,inactive,inactive,inactive
O=C(Nc1ccc(Cn2ncc(N3CCCNCC3)c(Cl)c2=O)cc1)Nc1cc(C(F)(F)F)cc(C(F)(F)F)c1,29%,25%,3,100% (active),inactive,inactive,inactive,inactive
CCCCCCCCCCS(=O)(=O)N[C@H](COCc1cccc(Oc2ccccc2)c1)COP(=O)(O)OC,-3%,-1%,-8,87% (active),inactive,inactive,inactive,inactive
O=C(NCCCNc1ccnc2cc(Cl)ccc12)c1ccccc1F,97% (active),18%,3,100% (active),inactive,inactive,inactive,inactive
CCCCN(CCCC)C(=Nc1cccc(Cl)c1Cl)Nc1ccc(C#N)cc1O,69% (active),4%,-6,89% (active),inactive,inactive,inactive,inactive
COc1cccc(Cc2cnc3nc(N)nc(N)c3c2C)c1,76% (active),57% (active),0,94% (active),inactive,inactive,inactive,inactive
N#Cc1cccc(CN2CCCN(Cc3cccc(C(=O)Nc4ccc(Cl)cc4)c3)CC2)c1,9%,46%,1,82% (active),inactive,inactive,inactive,inactive
O=c1cc(NCCCNCc2cccc(OC(F)(F)F)c2)[nH]c2ccccc12,72% (active),-4%,-1,97% (active),inactive,inactive,inactive,inactive
CN(CCN1CCC(c2c[nH]c3ccccc23)CC1)c1ccc(-c2nc3cc(Cl)c(Cl)cc3[nH]2)cc1,101% (active),22%,-1,101% (active),inactive,inactive,inactive,inactive
CCCCn1c(=N)c(C(=O)NCc2cccnc2)cc2c(=O)n3cccc(C)c3nc21,47%,7%,-2,101% (active),inactive,inactive,inactive,inactive

SMILES,growth inhibition [1],inhibition [2],inhibition [3] [%],growth inhibition [4],outcome [5],outcome [6],outcome [7],outcome [8]
CN(CCc1ccccc1)c1ncc(-c2ccccc2CNCc2ccccc2O)cn1,94% (active),10%,-2,99% (active),inactive,inactive,inactive,inactive
Cc1cccc2[nH]c(-c3ccc(-c4ccc(NC(=O)NCc5ccc(F)cc5)cc4)cc3)nc12,99% (active),70% (active),-3,100% (active),inactive,inactive,inactive,inactive
CN(C)Cc1ccc(-c2ccc3ccnc(N)c3c2)cc1,100% (active),20%,-1,100% (active),inactive,inactive,inactive,inactive
CC(C)c1ccc(NC(=O)c2ccc(CN3CCCN(CC4CCCCC4)CC3)cc2)cc1,34%,50% (active),6,90% (active),inactive,inactive,inactive,inactive
COc1cc2ncnc(Nc3ccc(Br)c(Cl)c3)c2cc1OC,15%,22%,6,101% (active),inactive,inactive,inactive,inactive
CCc1ccc(NC(=O)c2ccc(CN3CCCN(Cc4cccc(O)c4)CC3)cc2)cc1,55% (active),51% (active),0,100% (active),inactive,inactive,inactive,inactive
NC1=NC(c2ccccc2)(c2ccccc2)C(=O)N1Cc1ccccc1Br,38%,36%,4,93% (active),inactive,inactive,inactive,inactive
Nc1nccc2ccc(Oc3ccncc3)cc12,81% (active),-3%,-2,91% (active),inactive,inactive,inactive,inactive
CNCCNCc1ccc(-c2ccc(-c3nc4ccc(C(F)(F)F)cc4[nH]3)cc2)cc1,92% (active),28%,1,99% (active),inactive,inactive,inactive,inactive
CC1(C)N=C(N)N=C(N)N1c1cccc(C(F)(F)F)c1,68% (active),60% (active),0,95% (active),inactive,inactive,inactive,inactive
N#Cc1ccc2c(c1)CCN(CCC1CCC(NC(=O)c3ccc(-c4ccccn4)s3)CC1)CC2 (stereo not given),9%,16%,1,92% (active),inactive,inactive,inactive,inactive
CN1CCN(CCCN(Cc2ccc(-c3cccc(CNCc4ccc5c(c4)OCO5)c3)cc2)C(=O)CCC2CCCC2)CC1,85% (active),24%,-5,92% (active),inactive,inactive,inactive,inactive
Cc1nc2nc(N)nc(N)c2c(C)c1Cc1ccc(O)cc1,0%,64% (active),1,94% (active),inactive,inactive,inactive,inactive
CCc1c(C)c(C#N)c2nc3ccccc3n2c1NCc1ccco1,90% (active),-3%,6,99% (active),inactive,inactive,inactive,inactive
O=C(N[C@H]1CCN(Cc2ccc(OCCN3CCNCC3)c(Cl)c2)C1)c1ccc(Cl)c(Cl)c1,5%,50% (active),-1,101% (active),inactive,inactive,inactive,inactive
Cc1ccc(O)c(-c2cc(C(=O)Nc3ccc(S(=O)(=O)N4CCCCC4)cc3)[nH]n2)c1,98% (active),31%,-4,94% (active),inactive,inactive,inactive,inactive
CCNc1cc(C(=O)N[C@@H](Cc2ccccc2)[C@H](O)CNC(C)CCCC(C)C)cc(N2CCCS2(=O)=O)c1 (stereo not given in full),98% (active),2%,5,99% (active),inactive,inactive,inactive,inactive
CCCCOc1cc(C)nc2ccc(NC(=O)COCC(=O)Nc3ccc4nc(C)cc(OCCCC)c4c3)cc12,28%,-11%,-3,90% (active),inactive,inactive,inactive,inactive
CCCC1N=C(N)N=C(N)N1c1ccc(CC)cc1 (stereo not given),4%,11%,1,94% (active),inactive,inactive,inactive,inactive
O=C(Nc1ccccc1)Nc1cccc(-c2cc(CNCCc3ccccc3)sc2-c2ccncc2)c1,84% (active),14%,7,100% (active),inactive,inactive,inactive,inactive
